Assay outcomes: PubChem, National Center for Advancing Translational Sciences (NCATS)
The list is not random: actives were taken first. Their share in the collection is about 1.4%.
hERG WT inh – blocks the wildtype human KCNH2 potassium channel; U2OS, BacMam KCNH2, thallium flux FluxOr; hits give low values; Q12809; 340,000 compounds, 0.37% hits; activity change, % at 1.84 µM;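 active = maximum activity change below -70%; inconclusive = maximum activity change between -70% and -50%; inactive = maximum activity change above -50%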; also: % is scaled to controls: 0 for no effect and ±100 for the full control effect
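U2OS cells transduced with wild-type KCNH2 virus are loaded with FluxOr dye for 45 min, and thallium flux is measured in kinetic reads before and after stimulation buffer. Rate constants are normalized to DMSO controls.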
PTHR1 agonist – agonists of human PTHR1 parathyroid hormone receptor; Q03431; HEK293 GP2 PTHR1 cells, GloSensor cAMP luminescence, 1 h; Potency, µM (doses to about 115 µM), inactives show top-dose activation, usual class: activators; 410,000 compounds, 0.075% hits; also: potency is read from the fitted curve at half-maximal effect; nearly all actives have a fitted effect of over 55% in size
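HEK-293-derived GP2 cells expressing PTHR1 and a GloSensor cAMP reporter, 3,000/well, plated overnight, given luciferin plus IBMX (each 0.5 mM as added) for 1 h at 37 °C, then compound for 1 h at 37 °C. Luminescence was read after 15 min at room temperature.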
Glioma ERSR ind – inducers of ER stress response in human glioma cells. U87-MG GRP78 promoter luciferase reporter, 16 h. 420,000 compounds, 0.02% hits. Potency, µM, without a hit: at the top dose activation, hits mostly activators. AID 602332; also: potency is read from the fitted curve at half-maximal effect; series mostly up to about 76 µM; % of control where 0% means no effect; nearly all actives have a fitted effect of over 35% in size
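Stably transfected U87-MG human glioma cells carrying a GRP78-based luminescent sensor were seeded at 1000 cells/well, pin-dosed with compounds and incubated 16 h. Luciferase reagent was then added, and end-point luminescence was read after 10 min at room temperature.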
RXFP1 ag – RXFP1 (human) receptor agonism; HEK293T-RXFP1 cAMP TR-FRET, 30 min; response scale: percent of porcine relaxin response, buffer zero; Potency, µM (highest dose often 57.5 µM), without a hit: top-dose activation, most hits filed as activators; 370,000 compounds, 0.3% hits; AID 2676; also: potency is read from the fitted curve at half-maximal effect; % is scaled to controls: 0 for no effect and ±100 for the full control effect; nearly all actives have a fitted effect of over 60% in size
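HEK293 cells stably expressing RXFP1, treated 30 min at 37C with compounds plus PDE4 inhibitor Ro 20174; cAMP measured by HTRF TR-FRET. Normalized to buffer and 29 nM porcine relaxin; EC50 by Hill fit.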
RXFP1 antagonist – antagonists of human relaxin receptor RXFP1. HEK293-RXFP1, relaxin-stimulated cAMP HTRF, 30 min; hits give low values. activity change, negative = inhibition, % at 57.5 µM. 350,000 compounds, 0.59% hits. AID 1259400;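 active = activity change of -60% or lower, but not beyond a set lower limit; inconclusive = change between -60% and -40%, or beyond the set limit; inactive = change above -40%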; also: % is scaled to controls: 0 for no effect and ±100 for the full control effect
KCNH2 3.1 inh – blocks the human KCNH2 3.1 channel isoform | U2OS KCNH2 3.1, thallium flux FluxOr; hits give low values | AID 720553 | 340,000 compounds, 0.95% hits | activity change, % (tested at about 1.8 µM);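 active = maximum activity change below -70%; inconclusive = maximum activity change from -70% to -50%; inactive = maximum activity change above -50%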;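 also: thallium influx rate constant from kinetic fluorescence after stimulation buffer; % is scaled to controls: 0 for no effect and ±100 for the full control effect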
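Virally transduced U2OS (3.1 isoform, 4 h infection in dark at RT) → overnight 37 C → FluxOr + Red40 in HBSS/HEPES, 45 min → stimulation buffer, 2 min kinetic read → rate constant vs DMSO controls.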
The depositor's hits bear a star; [ ] = remark or other dose. Unless noted, calls follow the shape of the dose curve; as a rule, active = well fitted curve in the direction sought with a large enough effect; inconclusive = small, poorly fitted or top-dose-only effect, or another doubt; inactive = no such curve, though single readings can be large; an effect the other way counts as inactive or inconclusive.

How did Cc1ccc(-c2noc(C3CCCN(C(=O)c4ccc(F)cc4F)C3)n2)cc1 (stereo unspecified) do in these assays?
hERG WT inh: -5; PTHR1 agonist: -38%; Glioma ERSR ind: -1%; RXFP1 ag: -1%; RXFP1 antagonist: -13; KCNH2 3.1 inh: -9

Results for COc1ccc(C)cc1NC(C)C(=O)NC(=O)NC1CCCCC1 (stereo unspecified) ?
hERG WT inh: -3; PTHR1 agonist: -2%; Glioma ERSR ind: -6%; RXFP1 ag: 1%; RXFP1 antagonist: -18; KCNH2 3.1 inh: -97*

Results for O=C1CCCCCN1Cc1nnc(SCc2nc3ccccc3s2)n1-c1ccccn1 ?
hERG WT inh: 6; PTHR1 agonist: -14%[57.5 µM]; Glioma ERSR ind: -1%; RXFP1 ag: 5%; RXFP1 antagonist: 0; KCNH2 3.1 inh: -80*

Results for COc1cc(-c2nnc(SCC(=O)Oc3ccccc3Cl)o2)cc(OC)c1OC ?
PTHR1 agonist: 0%; Glioma ERSR ind: 22µM*; RXFP1 ag: -4%; RXFP1 antagonist: -11

What do the screens show for `Cc1cc(C)c2c(n1)sc1c(-c3ccccc3)c(C#N)c(N)nc12`?
hERG WT inh: -244*; PTHR1 agonist: inactive; Glioma ERSR ind: -5%; RXFP1 ag: 11%; RXFP1 antagonist: -15; KCNH2 3.1 inh: -184*

Results for Cc1ccccc1NS(=O)(=O)c1ccc(OCC(=O)NCC2CCCO2)cc1 (stereo unspecified) ?
hERG WT inh: -172*; PTHR1 agonist: 5%; Glioma ERSR ind: -2%; RXFP1 ag: 0%; RXFP1 antagonist: 3; KCNH2 3.1 inh: -184*

Results for N#Cc1c(-c2ccccc2)nc(SCC(=O)Nc2ccccc2F)[nH]c1=O ?
hERG WT inh: -1; PTHR1 agonist: -10%; Glioma ERSR ind: -4%; RXFP1 ag: 20%; RXFP1 antagonist: 31; KCNH2 3.1 inh: -9

How did Cn1cc(CN2CCCC(C(=O)Nc3cccc(-c4cc5ccccc5[nH]4)c3)C2)cn1 (stereo unspecified) do in these assays?
hERG WT inh: 0; PTHR1 agonist: inactive; Glioma ERSR ind: 4%; RXFP1 ag: 2%; RXFP1 antagonist: -16; KCNH2 3.1 inh: -39

What do the screens show for `Cc1cc(NC(=O)CCCN2C(=O)c3cccnc3C2=O)no1`?
hERG WT inh: -8; PTHR1 agonist: -1%[57.5 µM]; Glioma ERSR ind: -2%; RXFP1 ag: 1%; RXFP1 antagonist: 11; KCNH2 3.1 inh: 10

What do the screens show for `CN1/C(=C/C(=O)c2nc(S(C)(=O)=O)ncc2Cl)C(C)(C)c2ccccc21`?
hERG WT inh: 7; PTHR1 agonist: -47%; Glioma ERSR ind: -15%; RXFP1 ag: 3%; RXFP1 antagonist: -69*; KCNH2 3.1 inh: -12

What do the screens show for `CC(Oc1ccccc1)C(=O)N=Nc1c(O)[nH]c2ccc([N+](=O)[O-])cc12` (stereo unspecified)?
hERG WT inh: 2; PTHR1 agonist: -21%; Glioma ERSR ind: -2%; RXFP1 ag: 1%; RXFP1 antagonist: -84*; KCNH2 3.1 inh: -6

What do the screens show for `O=C(Nc1ccc2nc(SCC(=O)N3CCOCC3)sc2c1)c1ccc(Br)cc1`?
PTHR1 agonist: -18%; Glioma ERSR ind: -3%; RXFP1 ag: 11%; RXFP1 antagonist: -19

Results for COc1ccc(C2C3=C(CC(C)(C)CC3=O)Nc3c2c(=O)n(C)c(=O)n3C)cc1OC (stereo unspecified) ?
hERG WT inh: -16; PTHR1 agonist: -14%; Glioma ERSR ind: -3%; RXFP1 ag: 7%; RXFP1 antagonist: -1; KCNH2 3.1 inh: 10

Results for Cc1cc(/C=N/NC(N)=S)c(C)n1-c1ccc(Cl)c(Cl)c1 ?
hERG WT inh: -6; PTHR1 agonist: -9%; Glioma ERSR ind: 2%; RXFP1 ag: 3%; RXFP1 antagonist: -105*; KCNH2 3.1 inh: -22

How did CCN(CC)CCN(C(=O)/C=C/c1cccs1)c1nc2ccc(Cl)cc2s1 do in these assays?
hERG WT inh: -149*; PTHR1 agonist: inactive; Glioma ERSR ind: -1%; RXFP1 ag: -3%; RXFP1 antagonist: 2; KCNH2 3.1 inh: -100*
